Our source for the growth values is PubChem BioAssay (NCI).

About 83,000 compounds went through this panel and 20% of them were active in at least one assay; those are over-represented in the sample as a whole.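 48-hour exposure, single concentration, 96-well plates; percent growth endpoint where 0 means no net growth. Active: below 10.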 A number with no mark means an inactive call.

This test has as its system HOP-92 NSCLC. The test is described as follows: NCI-60 one-dose screen, 48 h (100 = growth as untreated, 0 = no growth, -100 = all killed). The conditions noted are these: 10 µM unless noted.
With `COc1ccccc1/C=C1\Oc2cc(OCCN3CCC(Cc4ccccc4)CC3)ccc2C1=O`, the growth was 57.8%.
The result for `O=C(COc1ccc(/C=C2\Cc3ccc(Cl)cc3C2=O)cc1)Nc1nc2ccccc2s1` reads 97%.
The result for `CCc1cccc2c3c(sc12)C(c1ccc(F)cc1)C(C#N)=C(N)O3` (centres undefined) reads 78.9%; that for `Cc1ccc(C(=O)N/N=C/c2cccc([N+](=O)[O-])c2)cn1`, 91.4%.
The same measure for `CCOC(=O)C1=C(N)Oc2c(sc3c(C)cccc23)C1c1ccc(Cl)cc1` (centres undefined): 85%.
As for `COc1ccc(-n2c(N)c(-c3nc4ccccc4[nH]3)cc(C#N)c2=O)cc1`, the growth is 84.7%.
The result for `Cc1cc2nc3cc(C)c(N)cc3[n+](-c3ccccc3)c2cc1N` reads 41.5%.
The same measure for `COc1c(N2CC3CCCN(C(C)=O)C3C2)c(F)cc2c(=O)c(C(=O)N[C@H]3C(O)[C@@H](O)C(CO)O[C@H]3O)cn(C3CC3)c12` (some centres undefined): 103%; for `COc1ccc(C2CC(c3ccc(Nc4nc(Nc5ccc(F)cc5)nc(Nc5ccc(Cl)cc5)n4)cc3)=NN2C(C)=O)cc1` (centres undefined): 82.8%; for `O=c1[nH][n+](-c2ccc(Br)cc2)no1`: 84.1%.
`O=C(CSc1nccc(Nc2ccc(S(=O)(=O)Nc3nccs3)cc2)n1)c1ccc(C(F)(F)F)cc1`: the growth is 90.8%.
Consider `COc1cc(C2CC(c3ccc(N(C)C)cc3)=NN2C(C)=O)cc(OC)c1OC` (centres undefined), for which the growth is 60.7%.
The same measure for `COc1ccc2c(c1)c(-c1ccc(-c3cn(C)c4ccc(OC)cc34)o1)cn2C`: 38%; for `COc1ccc(CN2c3ccccc3CCc3ccccc32)cc1F`: 36.4%.
